Screening data: PubChem BioAssay, National Center for Advancing Translational Sciences (NCATS)
Marburg entry inh: qHTS for inhibitors of binding or entry into cells for Marburg Virus | Marburg virus pseudotyped entry inhibition, cell reporter | Potency, µM (titrated, usually from 37.8 µM), for inactives: at the top dose activity change, negative = inhibition, hits mostly inhibitors | 300,000 tested, 1.8% active | AID 540276, 2011; calls by dose curve; tested in HEK293 cells; further: potency means the concentration at half of the fitted maximal effect; on the % scale 0 is the no-effect control and ±100 the full control effect
CHX counter: Cycloheximide Counterscreen for Small Molecule Inhibitors of Shiga Toxin; cell reporter, cycloheximide protein synthesis inhibition counterscreen; max response, %; 300,000 tested, 12% active; in the data active means max response mostly above about 13%, no sharp cut-off; inactive means mostly below about 14%; further: read at 38.3 µM for the half of the compounds with a filed dose; 0% is about no effect
Shiga toxin inh: A qHTS for Small Molecule Inhibitors of Shiga Toxin | Vero cells, Shiga toxin protein synthesis inhibition reporter | 290,000 tested, 9.2% active | inhibition, % at 38.7 µM | AID 2315, 2010; in the data active means inhibition mostly above about 28%, no sharp cut-off; inactive means mostly below about 43%; further: 0% is about no effect
Lassa entry inh: qHTS for Inhibitors of binding or entry into cells for Lassa Virus; Lassa virus pseudotype entry inhibition, cell reporter; Potency, µM (top dose mostly 37.9 µM), without a hit: at the top dose activity change, negative = inhibition, actives largely listed as inhibitors; 300,000 tested, 1.2% active; AID 540256, 2011; calls by dose curve; tested in HEK293 cells; further: potency means the concentration at half of the fitted maximal effect; on the % scale 0 is the no-effect control and ±100 the full control effect; nearly all actives have a fitted effect of over 50% in size
Pf growth 48h: Primary qHTS for delayed death inhibitors of the malarial parasite plastid, 48 hour incubation | AID 504832, 2011 | P. falciparum luciferase growth in erythrocytes, 48 h | 310,000 tested, 5.9% active | Potency, µM (doses to about 28.7 µM), without a hit: at the top dose activity change, negative = inhibition, usual class: inhibitors; further: potency means the concentration at half of the fitted maximal effect; on the % scale 0 is the no-effect control and ±100 the full control effect
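Read-out is firefly luciferase luminescence from an integrated reporter in P. falciparum, so falling signal marks reduced parasite growth. Infected erythrocytes were at 2% hematocrit and 0.1% parasitemia (final) in Albumax-supplemented RPMI 1640.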
Pf growth 96h: Primary qHTS for delayed death inhibitors of the malarial parasite plastid, 96 hour incubation | P. falciparum luciferase reporter growth, 96 h | Potency, µM (series often up to 28.7 µM), without a hit: at the top dose activity change, negative = inhibition, most hits filed as inhibitors | 320,000 tested, 6.9% active | AID 504834, 2011; further: potency means the concentration at half of the fitted maximal effect; on the % scale 0 is the no-effect control and ±100 the full control effect
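Infected RBCs, 2% Hct / 0.05% parasitemia final; luciferase-reporter P. falciparum; cpd 96 h, 37 C, 5% CO2; luciferase detection reagent; luminescence.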
The depositor's hits bear a star; u = inconclusive; x = no result shown; ! = not active in a repeat; [ ] = dose if it differs, or a comment. An excerpt weighted towards active compounds, which were near 19% of everything screened. Unless noted, the call rests on the fitted dose curve; in most records, active means well fitted inhibition curve with a large enough effect; inconclusive means small, poorly fitted or top-dose-only effect, or another doubt; inactive means no such curve, though single readings can be large or run the other way.

SMILES	Marburg entry inh	CHX counter	Shiga toxin inh	Lassa entry inh	Pf growth 48h	Pf growth 96h
COC(=O)COc1ccc2c(c1)O/C(=C\c1cccc([N+](=O)[O-])c1)C2=O	x	-3.5	-2.9	x	12.2%	11.2%
COc1cccc(NC(=O)CN2CCCCCC2)c1	x	23.1*	x	x	113.6%	u
O=C(NN1CCOCC1)c1ccco1	x	x	x	x	-14.7%	-21.7%
CCOc1ccc(N(C(=O)c2ccc(C)cc2)S(=O)(=O)c2ccc3c(c2)n(C)c(=O)n3C)cc1	14.3%[46.1 µM]	x	x	u	x	x
CC(Cc1cccnc1)NC(=O)c1cc(COc2ccc(F)cc2F)on1 (stereo unspecified)	-26.6%	7.3	28.1	2.6%	u	23.9%
COc1ccc(-c2cn[nH]c2-c2ccc(OCC(=O)NN)cc2O)cc1OC	25.2%	-4.1	-4.0	u	u	u
Cc1ccccc1Nc1n[nH]c(C)c1[N+](=O)[O-]	u	17.4	16.1	4.6%	45.0%	3.7µM*
NS(=O)(=O)c1cccc(NC(=O)COC(=O)Cc2ccc(S(=O)(=O)N3CCCCC3)s2)c1	3.4%	-2.6	22.0	x	-26.1%	12.9%
Cc1ccc(NC(=O)OCc2cn(-c3ccc(Cl)cc3)nn2)cc1	15.2%	-0.8	2.8	-4.2%	29.2%	23.8%
COc1ccccc1C1=Nn2c(nnc2-c2cccc(OC)c2OC)SC1	x	-1.7	16.0	x	x	x
CN1C(N)=NC(=O)/C1=C/c1ccc(F)cc1	x	5.6	29.6	x	-4.0%	-8.2%
CCN1C(=O)C(O)(CC(=O)/C=C/C=C/c2ccccc2)c2ccccc21 (stereo unspecified)	6.0%	1.7	-8.2	4.9%	u	u
Cc1ccc2c(c1)C(O)(CC(=O)/C=C/C=C/c1ccccc1)C(=O)N2 (stereo unspecified)	10.5%	27.2*	22.5	-1.8%	5.5%	u
CCOC(=O)c1cnc(SCc2ccccc2)nc1N	u	46.7*	108.9*	-4.8%	146.9%	x
CCOC(=O)N1CCN(C(=O)C(CC(C)C)NS(=O)(=O)c2ccc3c(c2)oc(=O)n3C)CC1 (stereo unspecified)	-15.5%	-4.1	2.4	u	x	10.4µM*
CCCCCOc1ccc(NC(=O)C(=O)NCCC2=CCCCC2)cc1	18.6%	10.1	-11.4	10.0%	24.2%	x
OC(COCc1ccccc1)CN1CCN(c2ccccc2)CC1 (stereo unspecified)	8.3%[46.1 µM]	-3.5	-4.5	0.5%	34.7%	5.1%
Cc1n[nH]c(C)c1Cc1c(F)cccc1Cl	x	8.1	9.7	x	-2.8%	15.2%
Cc1nn(-c2ccc(Cl)cc2)c2[nH]c(=O)c(CNCc3ccc4c(c3)OCO4)cc12	u	10.3	9.9	-3.3%	0.37µM*	121.4%
COc1ccc(C(=O)N/N=C\c2ccc(OC)c(COc3ccccc3Br)c2)c(OC)c1	x	-1.9	14.1	x	-6.0%	-19.9%
CCOC(=O)c1[nH]c(C)c(CC(C)C)c1C	u	20.4*	28.2	u	6.5%	-29.7%
CC(C)(C)[C@@H]1CCC(=O)N(CC[C@H](N=[N+]=[N-])c2ccccc2)CC1	x	12.6*	32.9*	x	u	u
CC(=O)c1ccc(NC(=O)CSc2nc(-c3ccccc3C)nc3c2c(=O)n(C)c(=O)n3C)cc1	x	x	x	12.2%[46.1 µM]	x	x
CCCOc1ccc(C(=O)Nc2cccnc2)cc1	x	28.7*	x	x	184.1%	21.4%
COc1ccc(Nc2n[nH]c(C)c2[N+](=O)[O-])cc1	0.0%	31.7*	100.0*	0.3%	64.4%	0.0%
SMILES	Marburg entry inh	CHX counter	Shiga toxin inh	Lassa entry inh	Pf growth 48h	Pf growth 96h
C=CCNC(=O)c1sc(=S)n(-c2ccc(C(=O)OCC)cc2)c1N	27.5%	-3.0	-5.8	1.5%	10.5%	2.94µM*
O=C(CSC1=N/C(=C/c2ccco2)C(=O)N1c1ccc(OC(F)F)cc1)NC1CCS(=O)(=O)C1 (stereo unspecified)	1.6%[46.1 µM]	17.1	24.0*	1.3%	2.8%	-11.2%
O=C(NCc1ccccc1Cl)C(=O)NCC1OCCN1S(=O)(=O)c1ccc(F)cc1 (stereo unspecified)	u	-1.7	-0.9	4.2%	-12.1%	-8.0%
COc1ccc(-c2nnc(SCC(=O)N3CCOCC3)o2)cc1	-5.2%	16.8	122.2*	-12.0%	140.6%	x
O=C(CCc1nnc(COc2ccccc2)o1)NCc1ccccc1C(F)(F)F	x	16.7*	48.1	x	-6.4%	0.0%
O=C(Nc1ccc2ccccc2n1)c1ccccc1Br	u	41.1*	131.2*	u	82.9%	160.1%
CC(=O)[C@@]1(O)CC[C@H]2[C@@H]3CCC4=CC(=O)CC[C@]4(C)[C@H]3CC[C@@]21C	18.4%	-1.3	-8.1	20.6µM*!	u	u
COc1ccccc1NC(=O)/C(=C/c1cccs1)NC(=O)c1ccco1	-0.1%[46.1 µM]	-3.4	-1.7	23.1%	19.8%	25.9%
COCC(C)n1c(SCC(=O)Nc2cc(C)on2)nc2ccccc2c1=O (stereo unspecified)	-0.4%	x	x	-29.4%	u	-18.0%
Cn1cc(CN2CC3C[C@@H]4CC2C[C@H](C3)C4)c(-c2ccc3c(c2)OCCO3)n1	-0.1%[46.1 µM]	16.4	22.2	4.9%	-19.5%	11.7µM*
CCOC(=O)CCCC(=O)N1CCOCCOCCN(C(=O)CCCC(=O)OCC)CCOCCOCC1	x	43.4*	62.6*	x	108.4%	u
Cc1cc(-c2ccc(Cl)cc2)n2nc(C)cc2n1	x	-2.2	-5.7	x	-1.0%	10.4µM*
Cc1ccc(NC(=O)Nc2ncnc3nc[nH]c23)cc1	x	21.5*	40.9*	x	24.6%	145.8%
COc1ccc(OC)c(-c2nnc(SCC(=O)N3CCOCC3)o2)c1	9.0%	2.4	-10.5	-19.5%	13.3%	10.2%
CCOC(=O)c1cc(-c2cccc([N+](=O)[O-])c2)n[nH]1	-1.9%[46.1 µM]	14.4	1.7	-4.0%	54.0%	50.0%
Cc1[nH]c2ccccc2c1CCNCc1ccco1	x	0.7	2.1	x	-12.8%	50.3%
CC(=O)Nc1cccc(OCCOc2cccc([N+](=O)[O-])c2)c1	u	x	x	27.7%	x	x
CC(C)CNC(=O)c1cc(=O)[nH]c2ccc(S(=O)(=O)Nc3ccc(F)cc3)cc12	u	-3.3	-10.0	4.9%[46.1 µM]	9.0%	0.1%
COc1cccc(C2=NN(C(C)=O)C(c3cccs3)C2)c1 (stereo unspecified)	-11.0%	20.9*	29.6	-2.4%	20.6%	6.7%
O=S(=O)(c1cccc(F)c1)N1CCC(c2nc3ccccc3s2)CC1	5.7%[46.1 µM]	x	x	-4.4%[46.1 µM]	x	x
Cc1nc(NC(=O)c2ccncc2)sc1C(=O)N(C)C	4.2%[46.1 µM]	9.6	-11.6	18.1%[46.1 µM]	22.1%	u
